# In PubChem BioAssay (NCI):
# The panel holds about 83,000 compounds, 20% with a hit somewhere; the sample as a whole holds those more often.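 Percent growth is the endpoint: 0 to 100 indicates growth inhibition (40 means 60% inhibition), 0 means no net growth, and negative values indicate cell death.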 Active and inactive are the calls of the source. How the source made its calls: active means growth percent below 10; inactive means the rest.
# System: HL-60(TB) leukemia
# Experiment: NCI-60 one-dose screen, 48 h (100 = growth as untreated, 0 = no growth, -100 = all killed)
# Conditions: 10 µM unless noted
row,Compound,growth
1,Cn1cc(-c2csc(-c3c[nH]c4ccccc34)n2)c2cccnc21,11.5% (inactive)
2,COc1cccc(C2=NN(C(C)=O)C(c3cc(OC)c(OC)c(OC)c3)C2)c1 (stereo not drawn),-17.8% (active)
3,CCOC(=O)C(C)(CSSCC(C)(NC(=O)c1ccc2ccccc2c1)C(=O)OCC)NC(=O)c1ccc2ccccc2c1 (stereo not drawn),98.8% (inactive)
